According to PubChem BioAssay (NCI):
Compounds without any hit were thinned out: in the full panel of roughly 83,000, 20% have a hit.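 Percent growth is the endpoint: 0 to 100 indicates growth inhibition (40 means 60% inhibition), 0 means no net growth, and negative values indicate cell death.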 Values without a mark were called inactive. The source made the active and inactive calls. The calls were made as follows: active = growth percent below 10; inactive = the rest.

Experiments:
Assay in all cases: NCI-60 one-dose screen, 48 h (100 = growth as untreated, 0 = no growth, -100 = all killed)
Conditions in all cases: 10 µM unless noted
[1] = tested on: DU-145 prostate
[2] = tested on: K-562 leukemia
[3] = tested on: MALME-3M melanoma
[4] = tested on: MDA-MB-231 breast
[5] = tested on: RXF 393 renal
[6] = tested on: SF-268 CNS
[7] = tested on: SF-295 CNS
[8] = tested on: SF-539 CNS
[9] = tested on: UACC-257 melanoma
[10] = tested on: M14 melanoma
[11] = tested on: HCT-15 colon
[12] = tested on: HT29 colon
[13] = tested on: SNB-75 CNS
[14] = tested on: SNB-19 CNS
[15] = tested on: U251 CNS
[16] = tested on: PC-3 prostate
[17] = tested on: SK-MEL-5 melanoma
[18] = tested on: UACC-62 melanoma
[19] = tested on: LOX IMVI melanoma
[20] = tested on: SK-MEL-28 melanoma

SMILES	growth [1]	growth [2]	growth [3]	growth [4]	growth [5]	growth [6]	growth [7]	growth [8]	growth [9]	growth [10]	growth [11]	growth [12]	growth [13]	growth [14]	growth [15]	growth [16]	growth [17]	growth [18]	growth [19]	growth [20]
CCCCn1c(-c2ccc(-c3nc(-c4ccc(Cl)cc4)no3)cc2)nc(-c2ccccc2)c1-c1ccccc1	93.4%	58.9%	92%	79.9%	101%	95.5%	79%	85.5%	97.8%	94.4%	77.2%	90.2%	80.5%	83.5%	87%	70.4%	97.9%	71.5%	31.3%	90.8%
CN(C)c1ccc2nc3ccc(=[N+](C)C)c([N+](=O)[O-])c-3sc2c1	54%	23.8%	9.75% (active)	2.84% (active)	79.7%	33.4%	-1.42% (active)	36.6%	12.8%	9.93% (active)	32.1%	59%	91.6%	56.6%	6.01% (active)	4.48% (active)	19.5%	34.1%	4.03% (active)	57.8%
CCc1cccc2c3c(sc12)C(c1ccc(Cl)cc1)C(C#N)=C(N)O3 (stereo not given)	19.3%	6.13% (active)	54.6%	31.6%	-18.8% (active)	54.1%	2.87% (active)	-15.4% (active)	80%	5.36% (active)	13.8%	6.86% (active)	-10.2% (active)	27.1%	24.7%	7.23% (active)	29%	22.1%	26.6%	63.4%
CCCCn1c(=O)c(-c2cc(-c3ccc(Cl)cc3)nc(-c3ccc(Cl)cc3)c2)cc2cc(C)ccc21	112%	99.3%	105%	92.8%	105%	98%	99.1%	97.9%	100%	102%	101%	101%	98.5%	98.8%	106%	97.2%	104%	89.7%	98.5%	107%
CCc1ccccc1-n1c(N)c(C#N)c(-c2ccc(Cl)cc2)c(C#N)c1=O	110%	114%	173%	94.8%	113%	104%	99.3%	103%	125%	104%	108%	102%	90.5%	111%	119%	80.6%	106%	98.6%	100%	113%
O=C1NC(=O)C(c2ccccc2)(c2ccccc2)N1Cc1cn(-c2c3ccccc3nc3ccccc23)nn1	91.2%	39.2%	104%	73.1%	85.6%	89.3%	99%	98.5%	89.1%	96.2%	59.9%	85.3%	85.1%	89.4%	91.2%	78%	82.2%	72.4%	78.2%	103%
BrCCCc1n(Cc2ccc3ccccc3c2)c2ccccc2[n+]1Cc1ccc2ccccc2c1	-62.4% (active)	-13% (active)	-73.2% (active)	-60.8% (active)	-77.6% (active)	-75.4% (active)	-91.1% (active)	-74.9% (active)	-55.7% (active)	-60.4% (active)	-60.6% (active)	-50.8% (active)	-71.5% (active)	-33.3% (active)	-91.9% (active)	-69.1% (active)	-95.3% (active)	-76.2% (active)	-93.8% (active)	-75.8% (active)
COc1cc(CCCO)c(OC)c(OC)c1OC	109%	104%	100%	109%	108%	101%	106%	97.1%	103%	110%	110%	108%	86.9%	96.1%	101%	106%	109%	94.8%	98.1%	109%
Cc1nc(S(=O)(=O)c2ccccc2)c(S(=O)(=O)Cc2ccc([N+](=O)[O-])cc2)o1	91.3%	80.1%	95.2%	98.1%	93.2%	89.2%	114%	104%	85.4%	86.3%	82.5%	91.2%	72.9%	92.5%	98.8%	87.9%	95.9%	79.8%	89.6%	103%
NCCOc1ncccc1/C=C1\C2C=CC=CC2C2C=CC(F)=CC12 (stereo not given)	6.22% (active)	8.35% (active)	39.2%	37.4%	39.9%	32.3%	-2.83% (active)	11.1%	71.7%	18.8%	7.3% (active)	14.4%	40.3%	16%	10.8%	33.9%	21.7%	31.5%	-22.5% (active)	64.3%
O=C(Nc1ccc(Cl)cc1F)c1cc(Cl)ccc1O	12.5%	4.51% (active)	-32.2% (active)	-34.5% (active)	-12.7% (active)	7.67% (active)	-69.5% (active)	4.82% (active)	-17.9% (active)	-12.3% (active)	-4.97% (active)	19.5%	-6.93% (active)	13.6%	9.73% (active)	0.161% (active)	-90.5% (active)	-41.2% (active)	-18.9% (active)	-3.71% (active)
O=C(/C=C/c1sc(Cl)nc1Cl)c1ccc(F)cc1	92%	10%	79.3%	81.5%	93.3%	92.8%	95.7%	66.8%	95.9%	78.4%	31.2%	84.5%	92.5%	90.8%	40.4%	88.5%	93.6%	93.3%	0.0946% (active)	97.2%
COc1ccc(-c2ncnc3c2ncn3CC#CCCl)cc1	87.6%	58.3%	20.2%	70.1%	29.7%	62.9%	95.3%	92.3%	59.5%	70.1%	49.6%	93.9%	93.5%	72.5%	29.4%	57.1%	62.5%	51.2%	-31.7% (active)	86.7%
O=C(CCc1nnc(-c2c(Cl)cccc2Cl)o1)c1nc2ccccc2[nH]1	82.2%	2.22% (active)	79.3%	38.3%	81.5%	68.1%	59.5%	95.2%	78.6%	55.8%	81.5%	9.39% (active)	63.4%	75.1%	52.5%	53.1%	67%	42.3%	55.1%	82.7%
COc1ccc(NC(=O)n2nc(/C=C\c3ccc(O)c(OC)c3)cc2/C=C\c2ccc(O)c(OC)c2)cc1	27.2%	9.25% (active)	51.9%	36.5%	23%	41.8%	51.6%	6.72% (active)	75.2%	4.97% (active)	13.2%	31.3%	32.6%	38.9%	26%	28.4%	9.04% (active)	25.5%	27.6%	34.5%
O=C(Nn1c(NCC(=O)N2c3ccccc3Sc3ccccc32)nnc1-c1ccc(O)cc1)c1ccccc1	113%	118%	95.5%	95.3%	122%	105%	105%	105%	104%	92.8%	98%	103%	102%	107%	103%	90.7%	107%	98.9%	90.8%	115%
